Test results as given in PubChem BioAssay AID1159580 (chemical genetic matrix, 2015).
Screen size: about 5,500 compounds; about 2,000 (36%) were called active. Not shown: some 18% with an inconclusive outcome. No stated cut-off is given here; in the data, active means normalized growth mostly below about 0.91 (no sharp cut-off); inconclusive means no clear call, values can overlap the other calls; inactive means mostly above about 0.92. Some of the results follow.

Assay: chemical genetic growth profiling, strain panel (AID 1159580);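 further: tested at 20 µM; growth read once vehicle control cultures reached saturation at 30 °C; 1 = growth at the plate median or of vehicle wells; lower values mean less growth of the strain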
Conditions: S. cerevisiae deletion strains, growth OD
[1] = locus YAR019C, strain CDC15, active compounds read low
[2] = locus YBL105C, strain PKC1, active compounds read low
[3] = locus YBR135W, strain CKS1, active compounds read low
[4] = locus YBR136W, strain MEC1, active compounds read low
[5] = locus YBR160W, strain CDC28, active compounds read low
[6] = locus YDL017W, strain CDC7, active compounds read low
[7] = locus YDL028C, strain MPS1, active compounds read low
[8] = locus YDL101C, strain DUN1, active compounds read low
[9] = locus YDL108W, strain KIN28, active compounds read low
[10] = locus YDL132W, strain cdc53, active compounds read low
[11] = locus YDL214C, strain PRR2, active compounds read low
[12] = locus YDR052C, strain DBF4, active compounds read low
[13] = locus YDR054C, strain cdc34, active compounds read low
[14] = locus YDR226W, strain ADK1, active compounds read low
[15] = locus YDR477W, strain SNF1, active compounds read low
[16] = locus YER123W, strain YCK3, active compounds read low
[17] = locus YER133W, strain GLC7, active compounds read low
[18] = locus YFL009W, strain cdc4, active compounds read low
[19] = locus YFL029C, strain CAK1, active compounds read low
[20] = locus YFR003C, strain YPI1, active compounds read low
[21] = locus YFR019W, strain FAB1, active compounds read low
[22] = locus YFR028C, strain CDC14, active compounds read low
[23] = locus YGR040W, strain KSS1, active compounds read low
[24] = locus YGR052W, strain FMP48, active compounds read low
[25] = locus YGR092W, strain DBF2, active compounds read low
[26] = locus YHR030C, strain SLT2, active compounds read low
[27] = locus YHR079C, strain IRE1, active compounds read low
[28] = locus YHR082C, strain KSP1, active compounds read low
[29] = locus YHR205W, strain SCH9, active compounds read low
[30] = locus YIL147C, strain SLN1, active compounds read low
[31] = locus YJL095W, strain BCK1, active compounds read low
[32] = locus YJL128C, strain PBS2, active compounds read low
[33] = locus YJL157C, strain FAR1, active compounds read low
[34] = locus YJR016C, strain ILV3, active compounds read low
[35] = locus YJR066W, strain TOR1 (second series), active compounds read low
[36] = locus YJR066W, strain TOR1, active compounds read low
[37] = locus YKL048C, strain ELM1, active compounds read low
[38] = locus YKL067W, strain YNK1, active compounds read low
[39] = locus YKL101W, strain HSL1, active compounds read low
[40] = locus YKL193C, strain SDS22, active compounds read low
[41] = locus YKL203C, strain TOR2, active compounds read low
[42] = locus YLR113W, strain HOG1, active compounds read low
[43] = locus YLR133W, strain CKI1, active compounds read low
[44] = locus YLR403W, strain SFP1, active compounds read low
[45] = locus YML070W, strain DAK1, active compounds read low
[46] = locus YMR001C, strain CDC5, active compounds read low
[47] = locus YMR205C, strain PFK2 (second series), active compounds read low
[48] = locus YMR277W, strain FCP1, active compounds read low
[49] = locus YNL006W, strain LST8, active compounds read low
[50] = locus YNL020C, strain ARK1, active compounds read low
[51] = locus YNL161W, strain CBK1, active compounds read low
[52] = locus YNL183C, strain NPR1, active compounds read low
[53] = locus YNL207W, strain RIO2, active compounds read low
[54] = locus YNL222W, strain SSU72, active compounds read low
[55] = locus YNL307C, strain MCK1 (second series), active compounds read low
[56] = locus YOL078W, strain AVO1, active compounds read low
[57] = locus YOL136C, strain PFK27, active compounds read low
[58] = locus YOR061W, strain CKA2, active compounds read low
[59] = locus YOR119C, strain RIO1, active compounds read low
[60] = locus YOR231W, strain MKK1, active compounds read low
[61] = locus YOR329C, strain SCD5, active compounds read low
[62] = locus YPL031C, strain PHO85, active compounds read low
[63] = locus YPL153C, strain RAD53, active compounds read low
[64] = locus YPL204W, strain HRR25, active compounds read low
[65] = locus YPL209C, strain IPL1, active compounds read low
[66] = locus YPL256C, strain CLN2, active compounds read low
[67] = locus YPR025C, strain CCL1, active compounds read low
[68] = locus YPR106W, strain ISR1, active compounds read low
[69] = locus YPR111W, strain DBF20, active compounds read low
[70] = strain NNK1, active compounds read low
[71] = strain TSCII, active compounds read low

Measured: normalized growth

CCOC(=O)C(O)(c1ccc(NC(=O)c2ccc(Cl)c(Cl)c2)cc1)C(F)(F)F (stereo not drawn)
inactive: [1] 0.998 | [2] 0.988 | [3] 1 | [4] 0.989 | [5] 0.996 | [6] 0.997 | [7] 0.993 | [8] 0.994 | [9] 0.997 | [10] 0.997 | [11] 0.874 | [12] 0.996 | [13] 0.991 | [14] 0.992 | [15] 0.92 | [16] 0.859 | [17] 0.926 | [18] 0.99 | [19] 0.992 | [20] 0.999 | [21] 0.933 | [22] 1 | [23] 0.915 | [24] 0.979 | [25] 0.892 | [26] 0.962 | [27] 0.953 | [28] 0.967 | [29] 0.928 | [30] 0.986 | [31] 1.01 | [32] 0.946 | [33] 0.913 | [34] 0.988 | [35] 0.914 | [36] 0.994 | [37] 0.953 | [38] 0.935 | [39] 0.901 | [40] 1 | [41] 0.994 | [42] 0.977 | [43] 0.939 | [44] 0.94 | [45] 0.886 | [46] 0.997 | [47] 0.941 | [48] 1 | [49] 0.986 | [50] 0.919 | [51] 0.99 | [52] 1.02 | [53] 0.992 | [54] 0.994 | [55] 0.91 | [56] 1 | [57] 0.895 | [58] 0.911 | [59] 0.957 | [60] 0.977 | [61] 1 | [62] 0.896 | [63] 0.912 | [64] 0.922 | [65] 0.996 | [66] 0.976 | [67] 1 | [68] 0.988 | [69] 0.986 | [70] 0.987 | [71] 0.993

CCOC(=O)C(NC(=O)c1cccc(Cl)c1)(Nc1nc2ccccc2s1)C(F)(F)F (stereo not drawn)
inactive: [1] 0.967 | [2] 0.957 | [3] 0.956 | [4] 0.96 | [5] 0.967 | [6] 0.962 | [7] 0.961 | [8] 0.973 | [9] 0.963 | [10] 0.952 | [11] 0.927 | [12] 0.955 | [13] 0.952 | [14] 0.956 | [15] 0.917 | [16] 0.906 | [17] 0.9 | [18] 0.954 | [19] 0.975 | [20] 0.957 | [21] 0.955 | [22] 0.963 | [23] 0.926 | [24] 0.943 | [25] 0.996 | [27] 1 | [28] 0.989 | [29] 1.01 | [30] 0.955 | [31] 0.98 | [32] 0.949 | [33] 0.915 | [34] 0.963 | [35] 0.949 | [36] 1.02 | [37] 0.937 | [38] 0.94 | [39] 0.929 | [40] 0.964 | [41] 1.01 | [43] 0.935 | [44] 1.02 | [45] 0.914 | [46] 0.967 | [47] 0.941 | [48] 0.964 | [49] 0.966 | [50] 0.931 | [51] 0.96 | [52] 1.07 | [53] 0.961 | [54] 0.968 | [55] 0.916 | [56] 0.962 | [57] 0.924 | [58] 0.939 | [59] 0.992 | [60] 0.967 | [61] 0.964 | [62] 0.917 | [63] 0.927 | [64] 0.913 | [65] 0.962 | [66] 0.894 | [67] 0.966 | [68] 0.962 | [69] 0.958 | [70] 0.971 | [71] 0.962
active: [26] 0.796 | [42] 0.823

COc1ccccc1NC(=S)NCCc1ccc(OC)c(OC)c1
inactive: locus YAL013W, strain DEP1, active compounds read low 0.997 | locus YBR229C, strain ROT2, active compounds read low 1 | [8] 1.05 | locus YDR150W, strain NUM1, active compounds read low 1.02 | locus YEL061C, strain CIN8, active compounds read low 0.998 | locus YGR078C, strain PAC10, active compounds read low 0.998 | [26] 0.979 | locus YHR087W, strain rtc3, active compounds read low 1.02 | locus YJR043C, strain POL32, active compounds read low 0.982 | locus YJR075W, strain HOC1, active compounds read low 0.991 | locus YLR039C, strain RIC1, active compounds read low 0.91 | locus YLR058C, strain SHM2 (second series), active compounds read low 0.99 | locus YLR085C, strain ARP6, active compounds read low 0.942 | locus YLR262C, strain YPT6, active compounds read low 0.954 | locus YML094W, strain GIM5, active compounds read low 1.1 | locus YMR219W, strain ESC1, active compounds read low 0.999 | locus YMR263W, strain SAP30, active compounds read low 0.989 | locus YNL153C, strain GIM3, active compounds read low 1.02 | locus YNL298W, strain CLA4 (second series), active compounds read low 0.952 | locus YNL322C, strain KRE1, active compounds read low 0.997 | locus YNR030W, strain Alg12, active compounds read low 1.02 | locus YPL055C, strain LGE1, active compounds read low 1.03 | locus YPL241C, strain CIN2, active compounds read low 0.927 | locus YPR135W, strain CTF4, active compounds read low 1.04

S=C(NCc1cccs1)Nc1cc(Cl)cc(Cl)c1
inactive: [1] 0.942 | [2] 0.947 | [3] 0.936 | [4] 0.945 | [5] 0.944 | [6] 0.955 | [7] 0.944 | [8] 0.979 | [9] 0.947 | [10] 0.962 | [11] 0.912 | [12] 0.96 | [13] 0.967 | [14] 0.955 | [15] 0.894 | [16] 0.848 | [17] 0.867 | [18] 0.928 | [19] 0.936 | [20] 0.948 | [21] 0.95 | [22] 0.959 | [23] 0.891 | [24] 0.964 | [25] 0.739 | [26] 0.988 | [27] 0.961 | [28] 0.901 | [29] 0.946 | [30] 0.949 | [31] 0.958 | [32] 0.892 | [33] 0.879 | [34] 0.948 | [35] 0.874 | [36] 0.917 | [37] 0.953 | [38] 0.902 | [39] 0.923 | [40] 0.937 | [41] 0.944 | [42] 0.912 | [43] 0.931 | [44] 0.898 | [45] 0.883 | [46] 0.941 | [47] 0.918 | [48] 0.934 | [49] 0.944 | [50] 0.906 | [51] 0.946 | [52] 0.928 | [53] 0.928 | [54] 0.93 | [55] 0.935 | [56] 0.934 | [57] 0.897 | [58] 0.872 | [59] 0.936 | [60] 1.01 | [61] 0.949 | [62] 0.865 | [63] 0.862 | [64] 0.878 | [65] 0.942 | [66] 0.961 | [67] 0.949 | [68] 0.948 | [69] 0.952 | [70] 0.959 | [71] 0.936

S=C(NCCc1csc2ccccc12)Nc1ccc(Cl)cc1
active: [26] 0.5 | [29] 0.566 | [42] 0.536 | [66] 0.667
inactive: [1] 0.923 | [2] 0.945 | [3] 0.945 | [4] 0.944 | [5] 0.956 | [6] 0.952 | [7] 0.942 | [8] 0.962 | [9] 0.95 | [10] 0.944 | [11] 0.797 | [12] 0.96 | [13] 0.931 | [14] 0.951 | [15] 0.815 | [16] 0.719 | [17] 0.816 | [18] 0.944 | [19] 0.9 | [20] 0.953 | [21] 0.934 | [22] 0.945 | [23] 0.819 | [24] 0.795 | [25] 0.735 | [27] 0.786 | [28] 0.721 | [30] 0.938 | [31] 0.677 | [32] 0.872 | [33] 0.863 | [34] 0.945 | [35] 0.759 | [36] 0.727 | [37] 0.914 | [38] 0.828 | [39] 0.787 | [40] 0.943 | [41] 0.886 | [43] 0.797 | [44] 0.752 | [45] 0.808 | [46] 0.946 | [47] 0.84 | [48] 0.941 | [49] 0.96 | [50] 0.795 | [51] 0.952 | [52] 0.754 | [53] 0.937 | [54] 0.952 | [55] 0.729 | [56] 0.945 | [57] 0.8 | [58] 0.811 | [59] 0.867 | [60] 0.789 | [61] 0.952 | [62] 0.768 | [63] 0.775 | [64] 0.809 | [65] 0.946 | [67] 0.945 | [68] 0.936 | [69] 0.917 | [70] 0.914 | [71] 0.922
